# An excerpt weighted towards active compounds, which were near 8.7% of everything screened.
# Sfp inh – inhibitors of Bacillus subtilis Sfp phosphopantetheinyl transferase; Potency, µM, inactives show largest response in the series, negative = inhibition, hits mostly inhibitors; AID 1490; Q9F4F7; Biochemical Sfp PPTase activity, qHTS; 310,000 tested, 3.5% active;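 also: the enzyme is Sfp with the accession as filed and its product quenches rhodamine fluorescence; 0% = enzyme reaction without inhibitor and -100% = no enzyme wells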
#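 Buffer: 50 mM Hepes-Na pH 7.6, 10 mM MgCl2, 0.01% Nonidet P-40, 0.01% BSA. Enzyme 15 nM, pre-exposed to compound 15 min; substrates then added and fluorescence change tracked over 30 min.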
# HP1b binding inh – HP1-beta chromodomain-methylated histone interaction inhibition; AlphaScreen HP1-beta / biotin-H3K9me3 peptide binding; AID 540317; P83916; 390,000 tested, 0.56% active; Potency, µM (titrated, usually from 114 µM), inactives show at the top dose activity change, negative = inhibition, most hits filed as inhibitors; also: nearly all actives have a fitted effect of over 70% in size
#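 AlphaScreen: HP1-beta (50 nM) preformed 30 min with biotin-H3(1-18)K9me3 peptide (50 nM) in PBS pH 7.4, 0.01% Tween-20. Compound added for 30 min at RT, then streptavidin donor/nickel chelate acceptor beads (10 ug/mL) for 30 min.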
# G9a inh – blocks human histone lysine methyltransferase G9a. Q96KQ7. G9a H3K9 monomethylation, AlphaScreen, 2 h. Potency, µM (doses to about 102 µM), for the others: top-dose activity, negative = inhibition, most hits filed as inhibitors. 350,000 tested, 8.8% active; also: % is scaled to controls: 0 for no effect and ±100 for the full control effect; nearly all actives have a fitted effect of over 75% in size
#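 Step 1: enzyme (final 20 nM) with compound, 15 min RT. Step 2: substrate peptide 500 nM and SAM 20 uM, 2 h RT. Step 3: anti-H3K9me1 antibody and AlphaScreen beads, 10 min, then plate read.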
# JMJD2A Tudor inh – blocks the human JMJD2A Tudor domain | 390,000 tested, 4.4% active | Potency, µM (series often up to 114 µM), inactives show at the top dose activity change, negative = inhibition, most hits filed as inhibitors | AlphaScreen JMJD2A-Tudor / H3K4me3 peptide binding; also: % is scaled to controls: 0 for no effect and ±100 for the full control effect; nearly all actives have a fitted effect of over 50% in size
# BAZ2B inh – BAZ2B (human) inhibition. Potency, µM (series often up to 114 µM), inactives show at the top dose activity change, negative = inhibition, most hits filed as inhibitors. AlphaScreen BAZ2B-H3K14Ac peptide displacement. Q9UIF8. 360,000 tested, 4.4% active; also: % is scaled to controls: 0 for no effect and ±100 for the full control effect; nearly all actives have a fitted effect of over 60% in size
#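 Inhibition is scored as reduced AlphaScreen emission. The BAZ2B/b-H3(5-23)K14Ac complex (50 nM each) in PBS pH 7.4, 0.01% Tween-20 meets compound (up to 110 uM) for 30 min at RT before bead addition.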
# ALOX12 inh – blocks human arachidonate 12S-lipoxygenase; P18054; purified 12hLO, xylenol orange hydroperoxide absorbance; Potency, µM (doses to about 108 µM), without a hit: at the highest dose activity change, negative = inhibition, actives largely listed as inhibitors; 580,000 tested, 1.1% active; AID 1671190; also: % is scaled to controls: 0 for no effect and ±100 for the full control effect
# Target sequence (P18054 whole entry, looked up): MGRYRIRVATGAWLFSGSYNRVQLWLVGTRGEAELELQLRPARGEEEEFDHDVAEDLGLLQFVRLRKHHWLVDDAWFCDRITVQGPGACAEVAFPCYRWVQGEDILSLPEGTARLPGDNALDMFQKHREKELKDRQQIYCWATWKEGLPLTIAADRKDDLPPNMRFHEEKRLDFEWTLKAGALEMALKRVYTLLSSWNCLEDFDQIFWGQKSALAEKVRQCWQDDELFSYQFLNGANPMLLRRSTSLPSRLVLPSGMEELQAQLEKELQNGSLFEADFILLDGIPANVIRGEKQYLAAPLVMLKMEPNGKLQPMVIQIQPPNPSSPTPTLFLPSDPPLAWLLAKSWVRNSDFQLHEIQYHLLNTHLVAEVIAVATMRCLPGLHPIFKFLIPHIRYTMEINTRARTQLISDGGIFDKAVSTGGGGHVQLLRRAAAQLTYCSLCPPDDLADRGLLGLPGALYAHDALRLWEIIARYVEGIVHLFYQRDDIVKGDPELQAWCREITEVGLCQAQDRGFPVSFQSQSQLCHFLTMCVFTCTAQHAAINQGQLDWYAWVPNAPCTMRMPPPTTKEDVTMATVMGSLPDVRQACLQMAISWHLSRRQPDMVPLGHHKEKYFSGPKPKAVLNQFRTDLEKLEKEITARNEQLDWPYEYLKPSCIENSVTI
#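 Purified human 12hLO (150 nM final) in 25 mM Hepes, 0.01% Triton X-100, pH 7.0 was preincubated 15 min at room temperature with compound. Then 40 uM arachidonic acid was added, 30 min. Hydroperoxide was read by Fe-XO absorbance ratio 573/405 nm.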
# * = called active by the depositor; i = inactive; ? = inconclusive; . = no result shown; ! = repeats disagree; [ ] = another dose, or the depositor's remark. Calls follow the shape of the dose curve; as a rule, active = well fitted curve in the direction sought with a large enough effect; inconclusive = small, poorly fitted or top-dose-only effect, or another doubt; inactive = no such curve, though single readings can be large; an effect the other way counts as inactive or inconclusive. Potency is read from the fitted curve at half-maximal effect.
SMILES,Sfp inh,HP1b binding inh,G9a inh,JMJD2A Tudor inh,BAZ2B inh,ALOX12 inh
CCOCCCn1c(SCC(=O)Nc2oc(C)c3c(C)n[nH]c(=O)c23)nnc1-c1ccncc1,.,11.5%,35.5µM*,-20.3%,3.2%,-10.8%
Nc1nc(-c2ccccc2)cn1/N=C/c1ccccc1,9.7%,?,50.1µM*,-34.5%,-24.3%,7.9%
CCOc1ccc(C(=O)NC2CCN(C(=S)NCc3ccco3)CC2)cc1,7.08µM*,42.0%,?,-12.5%,-6.3%,8.1%
CN1C(=O)c2cccc(N(C)C)c2C1=O,-6.9%,35.6%,5.8%,3.8%,12.2%,5.1%
COCCN1C(=O)c2cccn2CC1CNC(=O)c1cccc2nccnc12 (stereo unspecified),.,.,.,.,.,-0.8%
C=C1C(=O)C=C2CN(C(=O)c3ccccc3)[C@@](Cc3ccc(F)cc3)(C(=O)OC)[C@@H]12,10µM*,10.8%,8.91µM*,-29.0%,-7.4%,.
CC(=O)NC(Nc1nc2c(s1)CCCC2)(C(F)(F)F)C(F)(F)F,-6.1%,?,50.1µM*,-2.4%,-3.1%,?
Cn1ncc(N2CCC(NC(=O)CCC3CCCCC3)CC2)cc1=O,.,.,.,.,.,22.0%
Fc1ccccc1-c1ccc(-c2nn3c(-c4ccco4)nnc3s2)o1,.,.,.,.,.,8.91µM*
CCC(C)(C)NC(=O)Cn1c(-c2ccccc2)cc(C(C)=O)c1C,-6.3%,6.0%,-10.4%,-21.4%,?,-6.9%
COc1ccccc1C(=O)NCC(c1ccc(N(C)C)cc1)N1CCc2ccccc21 (stereo unspecified),.,11.2µM*,14.1µM*,11.2µM*,10µM*,-8.7%
CCOC(=O)C1=C(C)NC(=O)NC1c1ccc(N(C)C)cc1 (stereo unspecified),12.6%,17.4%,?,-34.8%,-1.9%,?
CC(C)(C)OC(=O)N1CCN(C(C(=O)O)c2c[nH]c3ccc(OCC#N)cc23)CC1 (stereo unspecified),.,.,.,.,.,11.0%
COc1ccc(C(O)c2nccc3cc(OC)c(OC)cc23)cc1OC (stereo unspecified),-0.3%,7.6%,3.55µM*,?,56.2µM*,17.8%
CCNC12CC3CC(CC(C3)C1)C2,.,.,.,.,.,48.3%
CC(C)c1nc(N(C)CCO)c(C#N)c2c1CCCC2,.,.,.,.,.,11.9%
O=C(c1ccccc1F)N1CCC2(C1)C(=NC1CCCC1)NC(=O)N2c1cc(F)cc(F)c1 (stereo unspecified),.,.,.,.,.,5.0%[6.33 µM]
COc1ccccc1-n1cnnc1SCC(=O)NC(C)c1ccc(-c2ccccc2)cc1 (stereo unspecified),.,.,.,.,.,1.58µM*
O=C(O)/C(=C\c1ccco1)NC(=O)c1ccccc1,-26.8%,39.0%,-22.5%[59 µM],-4.8%,-29.5%,2.6%
Cc1cccc(N=N/C(=C\O)C(=O)c2cccs2)c1,-22.8%,?,28.2µM*,25.1µM*,11.2µM*,?
COCCN1C(=O)CO[C@H]2CN(C(=O)Nc3ccc(F)cc3)C[C@H]21,.,.,.,.,.,27.7%[176 µM]
CC(C)CNC(=O)C1Nc2ccc(OC(F)(F)F)cc2C2C=CCC12 (stereo unspecified),.,2.5%,.,?,.,?
C=CCN1CCc2c(cc(O)c(O)c2Cl)C(c2ccccc2)C1 (stereo unspecified),?,20.1%,7.08µM*!,?,?,?
CCOC(=O)c1sc2nc(CSc3ccccc3)nc(N3CCCN(C)CC3)c2c1C,50.1µM*,?,44.7µM*,14.1µM*,50.1µM*,5.62µM*
O=C1Nc2ccc(Br)cc2/C1=C/C(=O)c1ccc2c(c1)OCO2,56.2µM*,-13.3%,10µM*,?,?,?
SMILES,Sfp inh,HP1b binding inh,G9a inh,JMJD2A Tudor inh,BAZ2B inh,ALOX12 inh
COCCCNC(CC(=O)Nc1ccc(OC)cc1OC)C(=O)O (stereo unspecified),-19.3%,-18.7%,?,10µM*,-8.2%,?
Cc1nc2cc(-c3ccsc3-n3c(C)ccc3C)[nH]n2c(=O)c1Cl,?,-18.9%,?,?,50.1µM*,?
O=C(CSc1nc2ccccc2c(=O)n1-c1ccccc1)NC(=O)CN1CCCC1=O,25.6%,-19.7%,50.1µM*,-16.7%,79.4µM*,-0.6%
CCCCC1(C)NC(=S)N2N1C(=S)NC2(C)CCCC (stereo unspecified),56.2µM*,?,1.78µM*,5.62µM*,79.4µM*,?
CC(C)[C@@H]1CN(C(=O)c2cccc(Cn3cccn3)c2)C[C@H]1NC(=O)N(C)C,.,.,.,.,.,-8.1%
CCOC(=O)c1scc(-c2ccccc2)c1S(=O)(=O)Nc1cc(Cl)c(OC)cc1OC,.,?,10µM*,-23.7%,?,?
COc1ccc(/C=N/n2c(-c3cc(C)[nH]n3)n[nH]c2=S)cc1,-28.0%,?,2.24µM*,3.55µM*,-26.6%,?
Nc1ccc(N2CCCCCC2)cc1,8.91µM*,.,3.55µM*,.,31.6µM*,.
Fc1ccc(COc2ccc(Br)cc2CNCc2ccncc2)cc1,-1.6%,16.6%,50.1µM*,?,50.1µM*,?
Cc1cnc2c(S(=O)(=O)NC3CCCCC3)cccc2c1,.,.,.,.,.,21.5%
COc1ccc(-c2csc(NC(=S)NC(=O)c3cccs3)n2)cc1OC,31.6µM*,-4.6%,31.6µM*,-33.6%,?,-14.4%
CCc1n[nH]c(=S)n1/N=C/c1cc(OC)cc([N+](=O)[O-])c1O,22.4µM*,?,7.94µM*,5.01µM*,13.8%,?
CCCC(=O)NCCCCCCNC(=O)CCC,.,.,.,.,.,2.7%
Cc1ccc(C)n1NC(=O)c1cccs1,-1.7%,-3.0%,-15.1%[12.7 µM],-26.1%,-21.4%,-0.6%
O=C1CCCCCN1C1CCN(Cc2ccc(F)cc2)CC1,.,.,.,.,.,33.7%[176 µM]
COC(=O)c1ccc(C(=O)OC)c(-n2c(=O)c3ccccc3c3ccccc3c2=O)c1,1.9%,39.2%,28.2µM*,-26.4%,?,19.7%
COc1ccc(C2C=C(C)Nc3nc(SC)nn32)cc1 (stereo unspecified),-1.0%,38.4%,56.2µM*,-18.3%,0.4%,?
S=C(NCc1cccc(Cl)c1)NCc1ccco1,0.4%,0.0%,.,-25.0%,-30.1%,?
Cc1ccc(O)c([C@H](CCN(C(C)C)C(C)C)c2ccccc2)c1,13.6%,23.5%,4.0%[12.7 µM],-13.7%,-32.6%,-9.8%
COC(=O)c1ccn[nH]1,.,.,.,.,.,41.1%
